In PMC11995724, “Antibiotic target discovery by integrated phenotypic and activity-based profiling of electrophilic fragments” (Cell chemical biology, 2025):
Screen size: about 3,200 compounds; about 110 (3.4%) showed an effect of 50% or more. This is one part of a sample in which strong results are shown more often than they occur.

Tested on: T1, V. cholerae SAD30
T1 construct: SAD30
Set-up: species or system S. aureus MSSA476 (TSB) or V. cholerae SAD30 (LB); 384-well bacterial growth screen at 25 uM, OD600 relative to DMSO control
Settings: relative growth, OD600, LB; 25 µM; inhibitor

Going from `N#Cc1cc([N+](=O)[O-])ccc1NC(=O)CCl` [4-O09, 2-chloro-N-(2-cyano-4-nitrophenyl)acetamide] to `CC(Cl)C(=O)Nc1cc([N+](=O)[O-])ccc1Cl` (stereo not drawn) [6-I14, 2-chloro-N-(2-chloro-5-nitrophenyl)propanamide], the “% of control remaining” value falls from 91.611% to 87.6671%.

Going from `O=C1C=CC(=O)N1c1cc([N+](=O)[O-])ccc1Cl` [10-H15, 1-(2-chloro-5-nitrophenyl)-2,5-dihydro-1H-pyrrole-2,5-dione] to `Cc1ccc([N+](=O)[O-])cc1N1C(=O)C=CC1=O` [10-O14, 1-(2-methyl-5-nitrophenyl)-2,5-dihydro-1H-pyrrole-2,5-dione], the “% of control remaining” value falls from 28.2096% to 26.6511%.

Compared with `O=C(CCl)N1CCCCc2ccc([N+](=O)[O-])cc21` [5-I18, 2-chloro-1-(8-nitro-2,3,4,5-tetrahydro-1H-1-benzazepin-1-yl)ethan-1-one], `CC(NC(=O)CCl)c1ccc2c(c1)CCCC2` (stereo not drawn) [4-B03, 2-chloro-N-[1-(5,6,7,8-tetrahydronaphthalen-2-yl)ethyl]acetamide] is higher in “% of control remaining” value: 94.3154% for the first, 113.867% for the second.

First: O=C(CCl)Nc1cc(C(F)(F)F)ccc1Cl [4-J04, 2-chloro-N-[2-chloro-5-(trifluoromethyl)phenyl]acetamide]
Second: CC(Cl)C(=O)Nc1cc(C(F)(F)F)ccc1Cl (stereo not drawn) [4-N15, 2-chloro-N-[2-chloro-5-(trifluoromethyl)phenyl]propanamide]
The “% of control remaining” value of the first is higher: 111.106% for the first, 99.8922% for the second.

Compared with `N#CC(=Cc1cc([N+](=O)[O-])ccc1Cl)C(N)=O` [8-F21, 3-(2-chloro-5-nitrophenyl)-2-cyanoprop-2-enamide], `COc1ccc(-c2nn(-c3ccccc3)cc2C=C(C#N)C(N)=O)cc1` [8-L16, 2-cyano-3-[3-(4-methoxyphenyl)-1-phenyl-1H-pyrazol-4-yl]prop-2-enamide] is lower in “% of control remaining” value: 76.0707% for the first, 71.7199% for the second.

Going from `O=C1C=CC(=O)N1c1cc(C(F)(F)F)ccc1Cl` [10-G09, 1-[2-chloro-5-(trifluoromethyl)phenyl]-2,5-dihydro-1H-pyrrole-2,5-dione] to `C=CCNC(=O)C(C#N)=Cc1cccc(C(F)(F)F)c1` [8-L09, 2-cyano-N-(prop-2-en-1-yl)-3-[3-(trifluoromethyl)phenyl]prop-2-enamide], the “% of control remaining” value rises from 26.3394% to 71.8559%.

Going from `CC(NC(=O)CCl)C(=O)N1CCCCC1C` (stereo not drawn) [5-M06, 2-chloro-N-[1-(2-methylpiperidin-1-yl)-1-oxopropan-2-yl]acetamide] to `O=C(CCl)NC(c1ccccc1)C1CCCC1` (stereo not drawn) [6-O18, 2-chloro-N-[cyclopentyl(phenyl)methyl]acetamide], the “% of control remaining” value falls from 96.6691% to 92.0656%.

First: C=CC(=O)NC(C)c1cn(-c2ccccc2)nn1 (stereo not drawn) [1-N04, N-[1-(1-phenyl-1H-1,2,3-triazol-4-yl)ethyl]prop-2-enamide]
Second: C=CC(=O)N[C@H]1CCN(S(=O)(=O)c2ccccc2)C1 [3-P11, N-[(3S)-1-(benzenesulfonyl)pyrrolidin-3-yl]prop-2-enamide]
The “% of control remaining” value of the first is higher: 110.893% for the first, 106.205% for the second.

Going from `CCN(Cc1ccc(Cl)s1)C(=O)CCl` [6-M11, 2-chloro-N-[(5-chlorothiophen-2-yl)methyl]-N-ethylacetamide] to `O=C(CCl)c1sccc1Cl` [10-K11, 2-chloro-1-(3-chlorothiophen-2-yl)ethan-1-one], the “% of control remaining” value falls from 83.1169% to 0%.

Going from `CC(Cl)C(=O)N1N=C(c2ccc(Cl)cc2)CC1c1ccco1` (stereo not drawn) [5-H18, 2-chloro-1-[3-(4-chlorophenyl)-5-(furan-2-yl)-4,5-dihydro-1H-pyrazol-1-yl]propan-1-one] to `O=C(CCl)N1N=C(c2ccc(Cl)cc2)CC1c1ccco1` (stereo not drawn) [5-L04, 2-chloro-1-[3-(4-chlorophenyl)-5-(furan-2-yl)-4,5-dihydro-1H-pyrazol-1-yl]ethan-1-one], the “% of control remaining” value rises from 49.4273% to 105.748%.

Going from `COc1ccc(C2=NN(C(=O)CCl)C(c3ccco3)C2)cc1` (stereo not drawn) [4-N19, 2-chloro-1-[5-(furan-2-yl)-3-(4-methoxyphenyl)-4,5-dihydro-1H-pyrazol-1-yl]ethan-1-one] to `COc1ccc(C2=NN(C(=O)CCl)C(c3ccc(F)cc3)C2)cc1` (stereo not drawn) [4-M20, 2-chloro-1-[5-(4-fluorophenyl)-3-(4-methoxyphenyl)-4,5-dihydro-1H-pyrazol-1-yl]ethan-1-one], the “% of control remaining” value falls from 106.103% to 100.927%.

First: C=CC(=O)NCc1ccc2oc(=O)n(C)c2c1 [2-L15, N-[(3-methyl-2-oxo-2,3-dihydro-1,3-benzoxazol-5-yl)methyl]prop-2-enamide]
Second: Cn1c(=O)oc2cc(C(=O)CCl)ccc21 [10-F07, 6-(2-chloroacetyl)-3-methyl-2,3-dihydro-1,3-benzoxazol-2-one]
The “% of control remaining” value of the first is higher: 88.6519% for the first, 44.886% for the second.

Compared with `Cc1cc(C(=O)CCl)co1` [10-A13, 2-chloro-1-(5-methylfuran-3-yl)ethan-1-one], `COc1ccc(C(=O)CCl)cc1Cl` [10-D10, 2-chloro-1-(3-chloro-4-methoxyphenyl)ethan-1-one] is lower in “% of control remaining” value: 114.397% for the first, 0.9351% for the second.

Going from `Cc1nc2n(n1)CCN(C(=O)C(C)Cl)C2` (stereo not drawn) [5-A04, 2-chloro-1-{2-methyl-5H,6H,7H,8H-[1,2,4]triazolo[1,5-a]pyrazin-7-yl}propan-1-one] to `C=CC(=O)N1CC[C@H](NS(C)(=O)=O)C1` [2-H21, N-[(3S)-1-(prop-2-enoyl)pyrrolidin-3-yl]methanesulfonamide], the “% of control remaining” value falls from 108.438% to 102.239%.

Going from `Cc1cc(C(=O)CCl)c(C)n1-c1ccc(Cl)c(Cl)c1` [10-D18, 2-chloro-1-[1-(3,4-dichlorophenyl)-2,5-dimethyl-1H-pyrrol-3-yl]ethan-1-one] to `Cc1cc(C(=O)CCl)c(C)n1-c1ccc(Cl)cc1` [10-H18, 2-chloro-1-[1-(4-chlorophenyl)-2,5-dimethyl-1H-pyrrol-3-yl]ethan-1-one], the “% of control remaining” value falls from 108.475% to 103.331%.

Compared with `COC(=O)c1cccc(C(=O)CCl)c1` [10-I11, methyl 3-(2-chloroacetyl)benzoate], `COC(=O)c1ccc2[nH]cc(C(=O)CCl)c2c1` [10-D05, methyl 3-(2-chloroacetyl)-1H-indole-5-carboxylate] is higher in “% of control remaining” value: 32.4177% for the first, 99.1233% for the second.

Going from `O=C(O)c1csc(C(=O)CCl)c1` [10-E22, 5-(2-chloroacetyl)thiophene-3-carboxylic acid] to `CN(C)C(=O)c1csc(C(=O)CCl)c1` [10-I07, 5-(2-chloroacetyl)-N,N-dimethylthiophene-3-carboxamide], the “% of control remaining” value rises from 102.864% to 105.981%.

First: O=C(CCl)c1cc(Cl)ccc1Cl [10-E16, 2-chloro-1-(2,5-dichlorophenyl)ethan-1-one]
Second: O=C(CCl)c1ccc(Cl)c(Cl)c1 [10-L16, 2-chloro-1-(3,4-dichlorophenyl)ethan-1-one]
The “% of control remaining” value of the first is higher: 49.5617% for the first, 0% for the second.

Compared with `CC(Cl)C(=O)c1ccc(F)c(F)c1` (stereo not drawn) [10-A17, 2-chloro-1-(3,4-difluorophenyl)propan-1-one], `O=C(CCl)c1ccc(F)c(F)c1` [10-L13, 2-chloro-1-(3,4-difluorophenyl)ethan-1-one] is lower in “% of control remaining” value: 103.955% for the first, 4.208% for the second.

Going from `CC(=O)NCCc1cc(C(=O)CCl)ccc1F` [10-O05, N-{2-[5-(2-chloroacetyl)-2-fluorophenyl]ethyl}acetamide] to `O=C(CCl)c1ccc2[nH]c(=O)[nH]c2c1` [10-I14, 5-(2-chloroacetyl)-2,3-dihydro-1H-1,3-benzodiazol-2-one], the “% of control remaining” value falls from 118.138% to 105.513%.

Compared with `COC(=O)c1ccccc1NC(=O)CCl` [5-B12, methyl 2-(2-chloroacetamido)benzoate], `COc1ccc(C(=O)CCl)c(OC)c1` [10-G18, 2-chloro-1-(2,4-dimethoxyphenyl)ethan-1-one] is higher in “% of control remaining” value: 89.6081% for the first, 111.748% for the second.

Compared with `Cc1cccc(C=C(C#N)C(=O)Nc2ccc(C(=O)O)cc2)c1` [8-M21, 4-[2-cyano-3-(3-methylphenyl)prop-2-enamido]benzoic acid], `CC(C)NC(=O)C(C#N)=Cc1ccc(Cl)cc1` [9-C09, 3-(4-chlorophenyl)-2-cyano-N-(propan-2-yl)prop-2-enamide] is higher in “% of control remaining” value: 75.7988% for the first, 85.3161% for the second.

First: COc1cc2c(cc1NC(=O)C(C)Cl)oc1ccccc12 (stereo not drawn) [6-G09, 2-chloro-N-{4-methoxy-8-oxatricyclo[7.4.0.0,2,7]trideca-1(9),2(7),3,5,10,12-hexaen-5-yl}propanamide]
Second: O=C(CCl)c1ccc2c(c1)-c1ccccc1C2 [10-H17, 2-chloro-1-(9H-fluoren-3-yl)ethan-1-one]
The “% of control remaining” value of the first is lower: 55.9674% for the first, 91.4865% for the second.

Going from `COCC(C)n1c(C)cc(C=C(C#N)C(=O)NS(C)(=O)=O)c1C` (stereo not drawn) [8-B04, 2-cyano-N-methanesulfonyl-3-[1-(1-methoxypropan-2-yl)-2,5-dimethyl-1H-pyrrol-3-yl]prop-2-enamide] to `Cc1cc(C=C(C#N)C(=O)Nc2nccs2)cc(C)c1O` [9-D13, 2-cyano-3-(4-hydroxy-3,5-dimethylphenyl)-N-(1,3-thiazol-2-yl)prop-2-enamide], the “% of control remaining” value rises from 81.6451% to 84.7723%.

Compared with `C=CC(=O)N(CC)Cc1nc2ccsc2c(=O)[nH]1` [3-P16, N-ethyl-N-({4-oxo-3H,4H-thieno[3,2-d]pyrimidin-2-yl}methyl)prop-2-enamide], `C=CC(=O)N1Cc2ccccc2C[C@@H]1C(=O)NC1CC1` [2-G06, (3R)-N-cyclopropyl-2-(prop-2-enoyl)-1,2,3,4-tetrahydroisoquinoline-3-carboxamide] is lower in “% of control remaining” value: 108.146% for the first, 95.7541% for the second.

`COc1cc(OC)c(C(=O)CCl)c(OC)c1` [10-L04, 2-chloro-1-(2,4,6-trimethoxyphenyl)ethan-1-one] was tested, and the “% of control remaining” value was 98.344%.
